Screens deposited in PubChem by National Center for Advancing Translational Sciences (NCATS).
Most compounds without a hit are left out; they make up all but 19% or so of the library.
TDP1 cell CPT: DT40-hTDP1 cell growth loss with CPT. chicken DT40 Tdp1-/-;hTDP1 cells + 20 nM CPT, ATP luminescence, 48 h. Potency, µM (highest dose often 46.2 µM), without a hit: top-dose activity change, negative = growth inhibition, hits mostly inhibitors. actives 12% (n = 420,000); further: potency means the concentration at half of the fitted maximal effect; nearly all actives have a fitted effect of over 55% in size
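Chicken DT40 Tdp1-/- cells complemented with human TDP1, 400 cells/well, exposed to compounds plus 20 nM camptothecin for at least 48 h at 37 C; viability read as ATP content by CellTiter-Glo luminescence.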
TDP1 cell noCPT: qHTS for Inhibitors of human tyrosyl-DNA phosphodiesterase 1 (TDP1): qHTS in cells in absence of CPT; DT40 Tdp1-/- hTDP1 cells, no CPT, ATP luminescence, 48 h; Potency, µM (titrated, usually from 46.2 µM), for inactives: at the top dose activity change, negative = growth inhibition, hits mostly inhibitors; actives 15% (n = 420,000); further: potency means the concentration at half of the fitted maximal effect; nearly all actives have a fitted effect of over 55% in size
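Growth of hTDP1-complemented DT40 Tdp1-knockout cells is measured by ATP luminescence after at least 48 hr compound exposure at 37 °C, with DMSO substituting for the 20 nM CPT used in the parallel screen.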
HT1080 IDH1KD tx: HT-1080 IDH1 knockdown cell toxicity (counter line); actives 2% (n = 360,000); AID 686971; Potency, µM (doses to about 46.1 µM), for inactives: at the highest dose activity, negative = toxicity, usual class: cytotoxic; HT-1080 IDH1 knockdown viability, ATP luminescence, 48 h;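 further: potency means the concentration at half of the fitted maximal effect; 0% = DMSO wells and -100% = cell-free medium wells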
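Viability of IDH1-knockdown HT-1080 fibrosarcoma cells was assessed by CellTiter-Glo after 48 h at 37 °C with titrated compound; concentration-effect curves were classified by fit quality and response size.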
IL-1B inflam inh: inflammasome signaling inhibition, IL-1 beta readout; activity change, % at 57.5 µM; actives 4.7% (n = 360,000); THP-1 LPS/ATP IL-1B secretion, AlphaLISA, 16 h; stronger effect = lower value; in the data active means activity change below about -50%; inconclusive means mostly about -30% to -49%
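THP-1 cells pretreated 1 hr with compounds (up to 57.5 uM final), then stimulated with LPS (250 ng/mL final) plus ATP (1.25 mM final); secreted IL-1B measured by AlphaLISA after 16 hr, decreased signal indicating inhibition.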
HT1080NT lethal: kills 2HG-producing HT-1080-NT fibrosarcoma cells. HT-1080-NT fibrosarcoma viability, CellTiter-Glo ATP luminescence, 48 h. actives 1.6% (n = 360,000). Potency, µM (highest dose often 46.1 µM), inactives show at the highest dose activity, negative = less viability, most hits filed as cytotoxic;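 further: NT is the 2HG producing partner of a matched IDH1 knockdown line; potency means the concentration at half of the fitted maximal effect; 0% = DMSO-treated cells and -100% = media-only wells without cells; nearly all actives have a fitted effect of over 55% in size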
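Luminescent CellTiter-Glo readout after 48 hours of compound exposure at 37 degrees C defined viability of HT-1080-NT cells. Activity was normalized to DMSO wells and cell-free media wells; concentration-response curves were fitted and assigned curve classes.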
Active calls of the source: *; ? = inconclusive; nt = not tested or not shown; ! = not confirmed by another sample; [ ] = remark or other dose. Unless noted, the call rests on the fitted dose curve; in most records, active means well fitted curve in the direction sought with a large enough effect; inconclusive means small, poorly fitted or top-dose-only effect, or another doubt; inactive means no such curve, though single readings can be large; an effect the other way counts as inactive or inconclusive. Unless noted, on the % scale 0 is the no-effect control and ±100 the full control effect.

SMILES | TDP1 cell CPT | TDP1 cell noCPT | HT1080 IDH1KD tx | IL-1B inflam inh | HT1080NT lethal
CCC(CC)NCc1c[nH]c2ccccc12 | 4.1µM* | 3.7µM* | -12% | 4 | -10%
Cc1ccccc1-n1c(O)c(C(c2ccncc2)c2c(O)n(-c3ccccc3C)c(=O)[nH]c2=O)c(=O)[nH]c1=O | 3% | ? | 7% | 24 | 17%
COc1ccc(-n2c(/C=C/c3ccc4c(c3)OCO4)nc3ccccc3c2=O)cc1 | 26µM* | 15µM* | 1% | -8 | -5%
Fc1ccc2c(c1)nnn2C1CCN(Cc2nnnn2C2CCCCC2)CC1 | -4% | -20% | 0% | -9 | -27%
Clc1cccc(C2NCc3ccccc3-n3cccc32)c1 (centres undefined) | ? | ? | 1% | 17 | 8%
COC(=O)[C@@H]1C[C@]2(C(=O)O)c3ccccc3N(OOSc3ccccc3)[C@@H]2N1C(=O)OC | -8% | -4% | 28% | 11 | 17%
CC(=O)N1CC(=O)Nc2ccc(C)cc2C1c1ccccc1 (centres undefined) | 9% | 15% | 14% | 40 | 8%
COP(=O)(OC)OC=C(Cl)Cl | ? | 12µM* | nt | nt | nt
CN(C)C1C(=O)C(C(N)=O)=C(O)[C@@]2(O)C(=O)C3=C(O)c4c(O)cccc4[C@](C)(O)C3C(O)C12 (some centres undefined) | -18% | -26% | nt | nt | nt
COc1cccc2c1C(=O)c1c(O)c3c(c(O)c1C2=O)C[C@@](O)(C(=O)CO)C[C@@H]3O[C@H]1C[C@H](N)[C@H](OC2CCCCO2)[C@H](C)O1 (some centres undefined) | 0.28µM* | ? | nt | nt | nt
CC(C)(C)c1cc([N+](=O)[O-])cc(C(C)(C)C)c1O | 10µM* | 5.2µM* | ? | -16 | ?
COc1ccc(S(=O)(=O)N2Cc3cnnn3-c3ccccc3C2C#N)cc1 (centres undefined) | 2% | 8% | 11% | 0 | 4%
COC(=O)C1=C(c2ccc(OC)c(OC)c2)C[C@@H]2CC[C@H]1N2C(=O)NCCc1ccccc1 | -27% | ? | 15% | 25 | 17%
CC(=O)OC(C)(C)/C=C/C(=O)[C@](C)(O)[C@H]1[C@H](O)C[C@@]2(C)[C@@H]3CC=C4[C@H](C[C@H](O)C(=O)C4(C)C)[C@]3(C)C(=O)C[C@]12C | 0.046µM* | 0.0073µM* | 0.033µM* | -112* | 0.082µM*
Cn1c(O)c(C=NCc2cccs2)c(=O)n(C)c1=O | ? | 1% | 14% | 2 | 4%
OC(c1ccc(F)cc1)(c1ccc(F)cc1)[C@@H]1CCCN1 | ? | 16µM* | -23% | -27 | -23%
O=C1NC(=S)NC(=O)C1Cc1ccccc1 | 0% | -8% | 0% | -11 | 3%
CN(c1ccccc1N(C)S(=O)(=O)c1ccccc1)S(=O)(=O)c1ccccc1 | 3% | ? | 2% | 56 | 13%
NCC(N)C(=O)c1ccccc1 (centres undefined) | -6% | -8% | nt | nt | nt
CCCn1c(C)c(C(=O)c2cccc3ccccc23)c2ccccc21 | 27µM*! | 13µM* | ? | -21 | ?
COc1ccc(CNC(=O)c2cnn3c(C)c(Cc4ccc(F)cc4)c(C)nc23)cc1 | 16µM* | 15µM* | nt | nt | nt
Nc1c(C(=O)NCCCc2ccccc2)c2nc3ccccc3nc2n1Cc1cccs1 | ? | ? | -27% | -21 | ?
O=C1NCCOC(=O)[C@@H](Cc2ccc(F)cc2)CC/C=C/C[C@H]1CC(=O)N(CCO)Cc1ccccc1 | 21µM* | ? | 4% | 0 | 4%
COC(=O)C1=C(c2cccc(C#N)c2)C[C@@H]2CC[C@H]1N2C(=O)N1CCC(O)CC1 | 5% | -7% | 13% | 19 | 12%
CCCCC1(CN2CCCC2=O)C(=O)NC(=O)NC1=O | 10% | -4% | 13% | 7 | 24%
SMILES | TDP1 cell CPT | TDP1 cell noCPT | HT1080 IDH1KD tx | IL-1B inflam inh | HT1080NT lethal
OCC[N+]12CCC(CC1)C(C(O)(c1ccccc1)c1ccccc1)C2 (centres undefined) | 7% | -1% | 10% | -17 | 5%
Cc1ncc(CN2CCCC(C(=O)c3ccc(C(C)(C)C)cc3)C2)s1 (centres undefined) | 21µM* | 12µM* | -6% | -29 | -13%
COc1ccc(C2=NCC(=S)Nc3ccc(Cl)cc32)cc1Cl | ? | 21µM* | -2% | 22 | 0%
COC(=O)C1=C(c2ccc(F)cc2OCc2ccccc2)C[C@@H]2CC[C@H]1N2C(=O)NCc1ccc(N(C)C)cc1 | ? | ? | -2% | ? | -18%
Cn1ccc(NC(=O)CCl)n1 | ? | ? | ? | -102* | ?
CCCN(CCC)CCc1c[nH]c2ccccc12 | 19µM* | ? | nt | nt | nt
Cc1cc(C)cc(-n2c(=O)[nH]c3ccccc3c2=O)c1 | 18µM* | ? | nt | nt | nt
CCN(C(=O)CN1CC=C(c2ccccc2)CC1)c1c(N)n(Cc2ccccc2)c(=O)[nH]c1=O | 12% | -5% | -6% | -11 | -6%
Cc1nc2ccccc2c(=O)n1-c1cccc(O)c1 | -18% | -17% | 13% | 34 | 3%
C[n+]1c(-c2ccccc2)sc2ccccc21 | 1.3µM* | 1µM* | -2% | 14 | -1%
C[C@H](CCC(=O)O)[C@H]1CC[C@H]2[C@H]3C(CC[C@]12C)[C@@]1(C)CC[C@@H](O)C[C@H]1C[C@H]3O (some centres undefined) | -8% | -4% | nt | nt | nt
CCCCC[C@@H]1CCCCC[C@H](O)C[C@@H](O)[C@@H](O)/C=C/C(=O)O1 | ? | ? | -14% | ? | -9%
O=C1C2CCCN2C(c2ccc(Cl)cc2)N1c1ccccn1 (centres undefined) | -4% | -5% | -1% | -19 | -2%
CN1CCN(Cc2cc3c(cc2[N+](=O)[O-])OCO3)CC1 | -8% | -29% | 2% | 8 | 14%
COC(=O)c1cccc(NC(=O)c2ccc(S(=O)(=O)N(C)c3ccccc3OC)cc2)c1 | 16µM* | 12µM* | -28% | 45 | 0%
Cc1o[nH]c(=O)c1C[C@@H](N)C(=O)O | 1% | -1% | nt | nt | nt
COc1ccc2c(c1OC)C(=O)O[C@H]2[C@@H]1c2cc3c(cc2CCN1C)OCO3 | -8% | -15% | -1% | 5 | 20%
